Measured values reported in PubChem BioAssay AID1835 (Johns Hopkins Ion Channel Center, 2009).
The campaign covered roughly 2,400 compounds. About 750 (31%) were called active.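 Rule for the calls: active = median signal gain over dofetilide-blocked control wells reaching their mean plus 3 SD, so readout 1 at least 0; inactive = the rest.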 The list shows a part of the results.

biological target: Voltage-gated inwardly rectifying potassium channel KCNH2 (Homo sapiens) (UniProt Q12809); assay: hERG protection against dofetilide inhibition, confirmation, cell-based, thallium flux, duplicate retest, dofetilide IC70 (AID 1835); details: hERG cell line, FluxOR thallium flux, dofetilide-blocked; at 10 µM; active compounds read high
Sequence (Q12809 whole entry, looked up): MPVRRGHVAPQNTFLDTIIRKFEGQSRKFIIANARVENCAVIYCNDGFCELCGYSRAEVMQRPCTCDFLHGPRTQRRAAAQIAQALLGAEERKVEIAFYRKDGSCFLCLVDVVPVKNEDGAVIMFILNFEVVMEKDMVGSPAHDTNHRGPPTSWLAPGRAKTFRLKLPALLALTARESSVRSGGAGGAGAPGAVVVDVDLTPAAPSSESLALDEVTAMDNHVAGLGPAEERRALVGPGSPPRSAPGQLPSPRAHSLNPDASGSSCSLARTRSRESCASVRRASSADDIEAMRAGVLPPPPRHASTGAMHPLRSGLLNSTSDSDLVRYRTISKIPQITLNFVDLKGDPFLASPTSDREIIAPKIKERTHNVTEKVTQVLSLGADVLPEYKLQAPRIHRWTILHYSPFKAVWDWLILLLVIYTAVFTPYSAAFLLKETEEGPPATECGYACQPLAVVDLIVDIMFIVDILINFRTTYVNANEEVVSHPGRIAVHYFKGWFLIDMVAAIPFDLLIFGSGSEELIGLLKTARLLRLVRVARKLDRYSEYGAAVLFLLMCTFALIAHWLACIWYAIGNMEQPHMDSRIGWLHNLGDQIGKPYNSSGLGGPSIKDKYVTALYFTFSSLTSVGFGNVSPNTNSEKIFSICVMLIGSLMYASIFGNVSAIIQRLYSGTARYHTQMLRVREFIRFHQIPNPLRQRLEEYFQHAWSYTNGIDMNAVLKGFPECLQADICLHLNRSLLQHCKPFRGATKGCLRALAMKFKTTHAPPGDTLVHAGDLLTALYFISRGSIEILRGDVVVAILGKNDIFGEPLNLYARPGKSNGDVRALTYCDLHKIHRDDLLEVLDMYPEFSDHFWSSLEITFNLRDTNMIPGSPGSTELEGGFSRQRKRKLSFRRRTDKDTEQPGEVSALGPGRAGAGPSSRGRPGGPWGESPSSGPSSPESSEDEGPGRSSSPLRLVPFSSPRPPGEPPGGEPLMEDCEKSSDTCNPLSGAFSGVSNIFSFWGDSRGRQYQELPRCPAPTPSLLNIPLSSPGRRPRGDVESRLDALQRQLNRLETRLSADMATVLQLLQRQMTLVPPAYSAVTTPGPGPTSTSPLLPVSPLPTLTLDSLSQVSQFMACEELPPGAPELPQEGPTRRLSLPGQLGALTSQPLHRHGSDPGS

| SMILES | activity increase over dofetilide control, less the hit threshold |
| --- | --- |
| COc1ccc(CCNS(=O)(=O)c2csc(C(N)=O)c2)cc1OC | -14% (inactive) |
| CNC(=S)Nc1sc2c(c1C(=O)OC)CCC2 | 17% (active) |
| CC1(C)Cc2c(sc(NC(=O)C(=O)N3CCCC3)c2C#N)CO1 | -2% (inactive) |
| O=C(O)c1ccc(S(=O)(=O)/N=C2\C=C(Nc3ccccc3F)C(=O)c3ccccc32)cc1 | 4% (active) |
| O=C(CCn1c(=S)[nH]c2cc3c(cc2c1=O)OCO3)NCc1ccc(Cl)cc1 | -8% (inactive) |
| O=S(=O)(Nc1cccc(-n2cnnn2)c1)c1ccc(Cl)nc1 | -11% (inactive) |
| Cc1ccc(NC(=O)c2ccc3c(c2)CCN3S(C)(=O)=O)c(C)c1 | -17% (inactive) |
| CC(Oc1ccc(Br)cc1)c1nc2c3ccccc3nc(=S)n2[nH]1 (stereo not given) | 0% (inactive) |
| CCN(CC)C(=O)CN1C(=O)C2CC=C(Cl)CC2C1=O (stereo not given) | -15% (inactive) |
| O=C(CCNC(=O)C1CCN(S(=O)(=O)c2ccc(F)cc2)CC1)NCc1ccc(Cl)cc1 | -16% (inactive) |
| Cc1ccc(-n2c(C)cc(C(=O)CN3CCOCC3)c2C)cc1 | -6% (inactive) |
| Cc1ccc(S(=O)(=O)N(C)C)cc1NC(=S)NC(C)CCCC(C)C (stereo not given) | -30% (inactive) |
| S=c1[nH]nc(Nc2ccc(Cl)cc2)s1 | -3% (inactive) |
| c1ccc(-c2ccc(-c3ccncn3)cc2)cc1 | -14% (inactive) |
| CCC(C)c1ccccc1NC(=O)c1[nH]c(C)c(C(C)=O)c1C (stereo not given) | -12% (inactive) |
| COc1ccccc1NC(=S)N1CCCc2ccccc21 | -16% (inactive) |
| COC(=O)c1sc(NC(=S)NC(=O)c2ccc(C)cc2)nc1C | -3% (inactive) |
| Cc1ccc(S(=O)(=O)c2nnn3c2nc(N2CCOCC2)c2ccccc23)c(C)c1 | -14% (inactive) |
| Cc1cc(-c2csc3nc[nH]c(=S)c23)cc(C)c1C | 14% (active) |
| CCOc1ccc(/C=C2\CCc3ccccc3C2=O)cc1 | -13% (inactive) |
| CCc1ccc(C(C)NC(=O)c2ccc(F)cc2)cc1 (stereo not given) | 4% (active) |
| Fc1ccc(N2CCN(c3ccc4c(C(F)(F)F)cc(C(F)(F)F)nc4n3)CC2)cc1 | -8% (inactive) |

| SMILES | activity increase over dofetilide control, less the hit threshold |
| --- | --- |
| Cc1cc(Cl)ccc1OC(C)C(=O)NCCc1ccc2c(c1)OCCO2 (stereo not given) | -16% (inactive) |
| N#Cc1ccccc1OCCN1C(=O)c2ccccc2C1=O | -4% (inactive) |
| Cc1ccc(-c2nc(N)s[n+]2-c2ccccc2)cc1 | 17% (active) |
| COC(=O)C1=C(C)NC2=C(C(=O)CCC2)C1c1ccc(-c2ccsc2C(=O)OC)o1 (stereo not given) | 26% (active) |
| Brc1ccc(C2=CC(c3ccco3)n3nnnc3N2)cc1 (stereo not given) | -13% (inactive) |
| COc1ccc(C(=O)NC(=S)N(C)C2CCCCC2)cc1 | -2% (inactive) |
| CCOC(=O)N1CCN(C(=O)c2ccc(CN(c3ccc(C)c(C)c3)S(C)(=O)=O)cc2)CC1 | 8% (active) |
| Cc1ccc(C(C)NC(=S)NC2CCCCC2)cc1C (stereo not given) | -6% (inactive) |
| COc1cc(S(=O)(=O)n2cnc(C)c2)ccc1Cl | -20% (inactive) |
| CC1CCc2sc(-c3n[nH]c(=S)o3)cc2C1 (stereo not given) | 9% (active) |
| CC1CCN(C(=S)NC(=O)c2cccc([N+](=O)[O-])c2)CC1 | 15% (active) |
| CCCCCCCCCCn1c2c(c(=N)c3c1CCC3)CCC2 | 49% (active) |
| CC(=O)c1c(C)nc(C)nc1NC(=O)C(C)C | -16% (inactive) |
| O=S(=O)(Nc1nc(-c2sccc2Cl)cs1)c1cc(Cl)ccc1Cl | 73% (active) |
| COc1cc(C2C(C#N)=C(N)Oc3c2ccc2ccccc32)ccc1OCC(=O)Nc1ccc(C)cc1 (stereo not given) | -19% (inactive) |
| O=c1[nH]c(C(Cl)(Cl)Cl)nc2ccc3ccccc3c12 | 4% (active) |
| CN1/C(=C/C=C(C#N)C#N)C=Cc2ccccc21 | 66% (active) |
| Cc1ccc(NC(=S)c2nc3ccccc3s2)cc1 | 5% (active) |
| CC1Cc2ccccc2N1C(=S)NC(=O)C1(C)CC1(Cl)Cl (stereo not given) | 42% (active) |
| O=c1c(O)c(-c2cccs2)oc2ccccc12 | 62% (active) |
| Cc1ccc(C(=C2C3C=CC2C2C(=O)NC(=O)C32)c2ccc(C)cc2)cc1 (stereo not given) | -15% (inactive) |
| Cc1cccc(C(=O)NC(=S)NNC(=O)COc2c(C)cccc2C)c1 | -12% (inactive) |

| SMILES | activity increase over dofetilide control, less the hit threshold |
| --- | --- |
| COc1cccc(C(=O)Nc2cccc(-c3ccc(N4CCOCC4)nn3)c2)c1 | -14% (inactive) |
| O=C(COC(=O)c1cc(S(=O)(=O)NCc2ccccc2)ccc1O)NCc1ccccc1 | -7% (inactive) |
| NC(=O)c1nn2c(C(F)(F)F)cc(-c3ccccc3)nc2c1Br | -8% (inactive) |
| COc1ccc(NS(=O)(=O)c2ccc3ccccc3c2)c2ncccc12 | -20% (inactive) |
| C=CCNC(=O)c1onc(CSc2ccc(OC)cc2)c1C(=O)O | -11% (inactive) |
| CC(C)c1ccc(/C=N/n2c(COc3ccccc3)n[nH]c2=S)cc1 | 3% (active) |
| Cc1cc(NC(=O)CSc2nnc(Nc3ccccc3)s2)no1 | -11% (inactive) |
| S=c1nc(-c2ccccc2)c(-c2ccccc2)n[nH]1 | -9% (inactive) |
| O=C(NN1C(=O)C2C(c3ccccc3)C=CC(c3ccccc3)C2C1=O)c1ccncc1 (stereo not given) | -56% (inactive) |
| CC(C)CCNC(=O)CCc1nnc(Cc2c[nH]c3ccccc23)o1 | -9% (inactive) |
| CC(C)(C)c1ccc(C(=O)NC(=S)N2CCCC2)cc1 | -6% (inactive) |
| O=c1c2cc(Br)ccc2nc(-c2ccc([N+](=O)[O-])cc2)n1O | 47% (active) |
| CCOC(=O)N1CCN(C(=O)c2ccc(Cl)c(S(=O)(=O)Nc3ccccc3)c2)CC1 | 5% (active) |
| COC(=O)CNC(=S)NC(=O)c1ccc(C(C)(C)C)cc1 | -8% (inactive) |
| CC(C)N1CC(C(=O)Nc2ccc(Cl)c(Cl)c2)CC1=O (stereo not given) | -8% (inactive) |
| COc1ccc(OC)c(NC(=S)NC(=O)c2ccc(Br)o2)c1 | 0% (active) |
| CC1Cc2ccccc2N1C(=S)NC(=O)c1ccc(Cl)cc1Cl (stereo not given) | 55% (active) |
| CC(C)Oc1cccc(C(=O)NC(=S)N2CCN(c3ccc(C(F)(F)F)cc3[N+](=O)[O-])CC2)c1 | -8% (inactive) |
| N#C/C(=C\c1ccc(-c2ccccc2Cl)o1)C(=O)Nc1nc2ccccc2s1 | -6% (inactive) |
| CC(C)CSC1=NSC2=NC(=O)/C(=C\c3ccccc3)C(=N)N12 | 32% (active) |
| O=S(=O)(NC(=S)NC1CCCCC1)c1ccc(Br)cc1 | 12% (active) |
